High-throughput results deposited in PubChem by several laboratories.
Shown are actives, neighbours in structure and some others; about 3% of the full set was active somewhere.
ABHD5-PLIN5 inh: ABHD5-PLIN5 interaction inhibitors, primary screen, cell lysate, split luciferase complementation, luminescence | Perilipin-5 (Homo sapiens) + 1-acylglycerol-3-phosphate O-acyltransferase ABHD5 (Homo … | inhibition, % at 4 µM | Split G. princeps luciferase complementation, 4 h | 360,000 tested, 0.78% active;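 active = inhibition above the mean inhibition across every tested compound plus 3 SD, cut at about 22% in these data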
Target sequence (Q00G26 whole entry, looked up): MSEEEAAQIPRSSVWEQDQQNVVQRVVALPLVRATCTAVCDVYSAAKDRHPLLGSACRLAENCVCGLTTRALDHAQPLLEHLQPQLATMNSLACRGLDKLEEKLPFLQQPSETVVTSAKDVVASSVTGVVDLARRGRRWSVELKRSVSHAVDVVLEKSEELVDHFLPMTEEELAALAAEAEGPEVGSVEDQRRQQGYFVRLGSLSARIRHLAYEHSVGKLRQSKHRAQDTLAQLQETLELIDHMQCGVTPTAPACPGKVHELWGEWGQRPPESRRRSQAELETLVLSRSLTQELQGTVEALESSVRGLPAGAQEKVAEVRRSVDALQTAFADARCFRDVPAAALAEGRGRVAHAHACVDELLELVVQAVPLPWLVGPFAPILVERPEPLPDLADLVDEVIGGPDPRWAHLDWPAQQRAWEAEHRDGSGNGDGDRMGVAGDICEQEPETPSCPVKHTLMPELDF
Target sequence (Q8WTS1 whole entry, looked up): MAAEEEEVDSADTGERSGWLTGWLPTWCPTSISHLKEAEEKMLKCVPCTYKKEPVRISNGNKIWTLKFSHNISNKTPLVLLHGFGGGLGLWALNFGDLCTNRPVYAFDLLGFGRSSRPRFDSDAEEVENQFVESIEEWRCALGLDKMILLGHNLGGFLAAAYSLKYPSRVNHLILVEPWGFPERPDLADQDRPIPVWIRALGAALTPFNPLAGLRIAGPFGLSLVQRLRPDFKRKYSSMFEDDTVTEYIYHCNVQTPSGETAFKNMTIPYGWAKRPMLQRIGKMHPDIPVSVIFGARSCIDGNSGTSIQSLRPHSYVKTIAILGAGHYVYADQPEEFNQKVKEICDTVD
CF NFkB block: inhibitors of PAF-induced NF-kB signaling, primary screen, cell-based, GFP fluorescence, uHTS. KKLEB NF-kB-GFP reporter, GFP fluorescence overnight. inhibition, % at 5 µM. 360,000 tested, 0.86% active;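 active = at least 50% inhibition at 5 µM, scaled per plate between neutral and stimulator controls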;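 note: PAF is a Pseudomonas aeruginosa culture filtrate used as stimulus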
HIF-2a inh: HIF-2a reporter inhibitors, primary screen, luminescence, 786-0 RCC cells; 786-0 RCC cells HIF-2a reporter, luciferase luminescence, overnight; inhibition, % at 18.8 µM; 360,000 tested, 0.72% active; AID 624352, 2012;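 active = inhibition of the luminescence signal of 40% or more relative to plate controls, in a single-dose primary screen at 18.75 µM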
TRPM1 prom inh: inhibitors of MITF-dependent TRPM1 promoter reporter, primary screen, cell-based, SK-MEL-5, single point, luciferase; SK-MEL-5 TRPM1 promoter luciferase, 24 h; inhibition, % at 12.5 µM; 330,000 tested, 0.83% active;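 active = mean inhibition across replicates of 60% or more, whatever share of single replicates reaches that level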
Peg3 prom inh: Peg3 promoter-driven luciferase inhibitors, primary screen, cell-based, HeLa, luciferase luminescence; inhibition, % at 20 µM; HeLa PEG-Prom luciferase reporter, overnight; 360,000 tested, 1.7% active;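 active = inhibition of at least 50% at 20 µM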
KKLEB tox: cytotoxicity in KKLEB CF airway cells, primary screen, cytotoxicity control for CF NF-kB inhibitor project, cell-based, uHTS, fluorescence assay plates; 360,000 tested, 0.36% active; activity change (cytotoxicity), % at 5 µM; KKLEB CF airway cells viability, ATPlite luminescence, overnight; active compounds read low; cells stimulated with P. aeruginosa culture filtrate;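 active = corrected activity change at or below -50% at 5 µM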
A number is an active result; . = inactive; / = no result given.

SMILES	ABHD5-PLIN5 inh	CF NFkB block	HIF-2a inh	TRPM1 prom inh	Peg3 prom inh	KKLEB tox
COc1ccc(C(CCNCc2ccc(N(C)C)cc2)c2ccccc2OC)cc1 (stereo unspecified)	.	.	.	.	60	.
CCN(CC)c1ccc(-c2c(C#N)c(N)nc(OC)c2C#N)cc1	.	.	.	.	53	.
COc1cccc(NC(=O)COC(=O)c2c(C)nn(-c3ccccc3)c2C)c1	.	.	.	.	.	.
CCc1ccc(-c2cnc3nc[nH]c(=O)c3n2)cc1	.	.	.	.	.	.
CCN(CC)CCCNC(=O)c1cc(-c2ccccc2)c(N2CCCCC2)s1	.	.	.	.	97	.
CCN(CC)CCNc1cc(C)nc2c1C(=O)C(=O)C=C2N1CCCCC1	.	.	.	.	74	.
O=S(=O)(Nc1ccc(-c2cn3c(n2)SCC3)cc1)c1ccccc1F	.	.	.	.	.	.
O=c1c2cc(N3CCOCC3)ccc2[nH]c(=S)n1Cc1ccc(Cl)cc1	.	.	.	.	.	.
Cc1cc(CSc2ccccc2)ccc1NC(=O)c1ccc(Cl)c([N+](=O)[O-])c1	.	.	.	.	63.9	.
COc1ccccc1C(=O)C1CCCN(Cc2cn[nH]c2C2CCCCC2)C1 (stereo unspecified)	.	.	.	.	.	.
O=C(c1ccco1)N1CCN(C(=O)c2ccco2)C1=S	.	.	.	.	92	.
O=C(O)c1ccccc1NC(c1ccccc1)c1ccc2cccnc2c1O (stereo unspecified)	.	.	.	.	.	.
Cc1cc(N2C(=O)C(O)=C(C(=O)c3ccco3)C2c2ccccc2F)no1 (stereo unspecified)	.	.	.	.	.	.
Cn1nc(C(=O)Nc2ccc(Cl)c(S(=O)(=O)N3CCOCC3)c2)c2ccccc2c1=O	.	.	.	.	53	.
CCOC(=O)N1CCN(C(=O)c2ccc3c(c2)N(C)C(=O)/C(=C\c2ccc(OCC)c(OC)c2)S3)CC1	.	.	.	.	53	.
Cc1cc2oc(C(=O)Nc3cccnc3)c(C)c2cc1C	.	.	.	.	.	.
CN(C)c1ccc(Nc2nc(N)c([N+](=O)[O-])c(N3CCOCC3)n2)cc1	.	.	.	.	52	.
CSCCC(Nc1ncnc2ccc(Br)cc12)C(=O)O (stereo unspecified)	.	.	.	.	.	.
C[C@@H]1COc2cccc(N3CCC[C@H]3CO)c2S(=O)(=O)N1	.	/	.	/	/	/
COC(=O)c1cc(OCC(=O)Nc2ccc3c(c2)CCC3)cc(C(=O)OC)c1	.	.	.	.	.	.
COc1cccc(-c2nnc(SC(C(=O)c3c[nH]c4ccccc34)c3ccccc3)n2C)c1 (stereo unspecified)	.	.	.	.	53	.
O=C(O)c1ccc(NC2=C/C(=N/S(=O)(=O)c3cccs3)c3ccccc3C2=O)cc1	.	87	.	/	.	.
FC(F)(F)c1nc(-c2cccs2)ncc1-c1nnnn1-c1ccc(Cl)cc1	.	.	.	.	69	.
CCN1CCN(c2ccc(S(=O)(=O)N3CCCCC3)cc2NC(=O)c2ccc([N+](=O)[O-])s2)CC1	.	.	.	84.9	63.9	.
CCOC(=O)c1c(N2C(=O)C=CC2=O)sc(C)c1C	.	.	46.8	60.8	105.1	.
O=C(CN1c2ccccc2Sc2ccccc21)NNC(=O)Nc1cccc(Cl)c1	.	.	.	.	51	.
